Laboratory results published in PubChem BioAssay (Tox21).
Records with an inconclusive call do not appear. Entries that show only a call come without a potency. Activity calls are given as the source filed them. Calls come from the whole dose curve; as a rule, active = well fitted inhibition curve with a large enough effect in the repeat runs; inconclusive = weak or mixed curves; inactive = flat fitted curve, though single readings scatter.

Biological target: Voltage-gated inwardly rectifying potassium channel KCNH2 (Homo sapiens) (UniProt Q12809)
Sequence (Q12809 whole entry, looked up): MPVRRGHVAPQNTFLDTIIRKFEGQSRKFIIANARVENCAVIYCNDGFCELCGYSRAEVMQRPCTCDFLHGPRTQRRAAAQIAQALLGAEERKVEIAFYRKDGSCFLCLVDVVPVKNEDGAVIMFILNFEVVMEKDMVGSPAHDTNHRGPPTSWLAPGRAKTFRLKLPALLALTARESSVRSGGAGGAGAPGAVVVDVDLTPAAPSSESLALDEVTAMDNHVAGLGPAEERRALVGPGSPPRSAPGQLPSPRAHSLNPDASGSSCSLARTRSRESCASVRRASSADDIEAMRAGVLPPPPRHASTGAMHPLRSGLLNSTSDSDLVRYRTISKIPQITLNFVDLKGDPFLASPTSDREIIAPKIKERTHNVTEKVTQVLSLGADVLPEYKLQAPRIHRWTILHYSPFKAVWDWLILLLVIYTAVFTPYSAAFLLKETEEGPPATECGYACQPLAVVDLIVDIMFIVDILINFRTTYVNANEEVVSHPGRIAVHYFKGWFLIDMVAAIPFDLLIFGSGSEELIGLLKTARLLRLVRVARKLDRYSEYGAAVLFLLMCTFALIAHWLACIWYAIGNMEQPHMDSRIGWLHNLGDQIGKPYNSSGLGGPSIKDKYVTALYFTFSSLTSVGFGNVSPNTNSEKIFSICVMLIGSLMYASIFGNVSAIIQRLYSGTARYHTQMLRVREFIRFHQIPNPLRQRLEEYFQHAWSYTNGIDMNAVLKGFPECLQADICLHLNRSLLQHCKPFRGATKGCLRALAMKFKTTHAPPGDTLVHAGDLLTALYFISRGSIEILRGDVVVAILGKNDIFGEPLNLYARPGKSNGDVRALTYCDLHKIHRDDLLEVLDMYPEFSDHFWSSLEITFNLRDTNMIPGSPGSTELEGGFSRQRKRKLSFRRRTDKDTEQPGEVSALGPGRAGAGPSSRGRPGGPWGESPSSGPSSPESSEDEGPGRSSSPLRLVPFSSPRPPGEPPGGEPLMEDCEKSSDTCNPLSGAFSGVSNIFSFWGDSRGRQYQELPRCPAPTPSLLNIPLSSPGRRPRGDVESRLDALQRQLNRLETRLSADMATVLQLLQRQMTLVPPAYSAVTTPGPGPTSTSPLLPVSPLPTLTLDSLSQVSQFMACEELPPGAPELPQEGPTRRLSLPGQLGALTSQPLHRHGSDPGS
Assay: Human Ether-a-go-go-Related Gene (hERG) channel small molecule antagonists: fluorescence cell-based qHTS assay (AID 1671200); note: nearly all actives have a fitted effect of over 50% in size
Conditions: hERG-U2OS cells, FluxOR thallium flux fluorescence; series mostly up to 76.8 µM
Text: National Center for Advancing Translational Sciences [NCATS]
U.S. Environmental Protection Agency [EPA]
National Institutes of Environmental Health Sciences [NIEHS]
National Toxicology Program [NTP]
U.S. Food and Drug Administration [FDA]
Mutations in the hERG channel cause Long QT (LQT) syndrome. LQT syndrome is a cardiac disorder which can cause ventricle arrhythmia and sudden death. Additionally, compounds which block the hERG channel can cause acquired LQT syndrome. Several FDA approved drugs have been removed from the market due to their hERG blocking activity. A cell-based hERG channel inhibition assay can be used to screen chemical compounds that inhibit hERG channel. This assay measures hERG channel activity using thallium ions as surrogate ions to measure potassium into the cells.
Tox21 Assay Protocol Summary:
hERG-U2OS cells were resuspended in culture medium and dispensed into 1536-well, black wall/clear-bottom plates at 1000cells/well/3uL using a Multidrop Combi dispenser (Thermo Fisher, Waltham, MA). After plates were incubated at 37 C overnight, 3 uL of Loading Buffer provided by FluxOR II Potassium Ion Channel Assay kit (Thermo, Carlsbad, CA) was added to each well. The assay plates were then incubated at room temperature in the dark for 1h. […] After the assay plates were incubated at room temperature for 10 min, 1 uL of Stimulus Buffer provided by FluxOR II Potassium Ion Channel Assay kit was added into each well and fluorescence intensity (480nm excitation/540nm emission) was continuously measured for 2 min at 1 second intervals using a Functional Drug Screening System (FDSS) 7000EX kinetic plate reader (Hamamatsu, Japan).
Potency is the fitted concentration of half-maximal effect.

| SMILES | Potency |
| --- | --- |
| Cc1ccc(S(=O)(=O)NC(=O)NN2CC3CCCC3C2)cc1 (stereo not given) | inactive |
| CNC(C)=O | inactive |
| CCCCCC(=O)CC | inactive |
| CC(C)OCCO | inactive |
| Cc1cc(N)no1 | inactive |
| CC1(C)S[C@@H]2[C@H](NC(=O)Cc3ccccc3)C(=O)N2[C@H]1C(=O)O (tested in a mixture with another compound) | inactive |
| CC(=O)Nc1ccc(S(=O)(=O)Nc2cc(C)on2)cc1 | inactive |
| O=C(O)COc1ccc2ccccc2c1 | inactive |
| C/C(=N\O)c1ccc(OCC(=O)N2CCCCC2)cc1 | inactive |
| CC(C)OC(=O)C(C(=O)OC(C)C)=C1SC=CS1 | inactive |
| CCC(C)c1nccnc1OC (stereo not given) | inactive |
| O=c1[nH]c(=O)c2cn[nH]c2[nH]1 | inactive |
| CC[C@@]1(c2ccccc2)NC(=O)N(C)C1=O | inactive |
| COC(=O)N/N=C/c1c[n+]([O-])c2ccccc2[n+]1[O-] | inactive |
| C=CCCCCCCCCOC(C)=O | inactive |
| CCCCCCC(O)CO (stereo not given) | inactive |
| Cc1cc(=O)oc2cc(O[C@@H]3SC[C@@H](O)[C@H](O)[C@H]3O)ccc12 | inactive |
| O=Cc1ccccc1S(=O)(=O)O | inactive |
| BrCCOc1ccccc1 | inactive |
| CCCOc1ccc(C(=O)OCCN(CC)CC)cc1N | inactive |

| SMILES | Potency |
| --- | --- |
| O=S(=O)(O)c1cc(I)c(O)c2ncccc12 | inactive |
| CCCC(=O)CC | inactive |
| N=C(N)N | inactive |
| Nc1nc(Cl)cc(Cl)n1 | inactive |
| O=C1c2ccccc2C(=O)N1CO | inactive |
| CCC(=O)OCCOc1ccccc1 | inactive |
| CCNC(=O)C(C)OC(=O)Nc1ccccc1 (stereo not given) | inactive |
| CCCC(=O)OC | inactive |
| CC(=O)c1ccc(O)c(C(N)=O)c1 | inactive |
| O=C(O)CCC(=O)Nc1ccc(S(=O)(=O)Nc2nccs2)cc1 | inactive |
| CCCCCC(CC)OC(=O)CCCOc1ccc(Cl)cc1Cl (stereo not given) | inactive |
| CCC(C)SSC(C)CC (stereo not given) | inactive |
| Cc1cc2c(cc1CC(=O)c1sccc1S(=O)(=O)Nc1onc(C)c1Cl)OCO2 | inactive |
| CC(=O)c1c(C)cc(C(C)(C)C)cc1C | inactive |
| C[C@@H]1CCC[C@H](C)N1CCCC(O)(c1ccccc1)c1ccccn1 (stereo not given in full) | 8.49 µM (active) |
| O=C(O)/C=C(\CC(=O)O)C(=O)O | inactive |
| C=CCn1cc[n+](C)c1 | inactive |
| Cc1ccc(N)nc1 | inactive |
| NC(=O)CC[C@@H](N)C(=O)O | inactive |
| CCCc1ncc(C(=O)O)s1 | inactive |
